Measured values published in PubChem BioAssay AID2291 (The Scripps Research Institute Molecular Screening Center, 2010).
The campaign covered roughly 16,000 compounds. About 75 (0.5%) were called active. No stated cut-off is given here; in the data, active means inhibition above about 30%; inactive means the rest. This excerpt belongs to a sample that is enriched for actives.

Target: Protein phosphatase methylesterase 1 (Homo sapiens) (UniProt Q9Y570)
Assay: inhibitors of human PME-1 in Maybridge library (AID 2291)
Details: recombinant PME-1, FP-Rh probe fluorescence polarization; at 9 µM; stronger effect = higher value

Sequence of Protein phosphatase methylesterase 1 (Homo sapiens) (Q9Y570 whole entry, looked up): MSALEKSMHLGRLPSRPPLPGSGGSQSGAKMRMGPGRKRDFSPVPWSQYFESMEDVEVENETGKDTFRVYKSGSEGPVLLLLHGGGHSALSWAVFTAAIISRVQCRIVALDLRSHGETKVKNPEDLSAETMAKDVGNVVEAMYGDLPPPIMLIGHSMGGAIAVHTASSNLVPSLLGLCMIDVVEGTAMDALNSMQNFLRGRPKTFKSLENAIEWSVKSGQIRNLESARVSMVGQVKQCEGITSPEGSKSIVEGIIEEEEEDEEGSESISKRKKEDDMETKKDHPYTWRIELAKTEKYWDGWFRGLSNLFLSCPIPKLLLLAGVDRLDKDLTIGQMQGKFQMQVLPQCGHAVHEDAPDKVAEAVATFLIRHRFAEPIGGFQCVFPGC

inhibition, inactive:
O=C(CN1C(=O)/C(=C/c2ccccc2Cl)N=C1c1ccccc1)c1ccccc1 -14%
CCOC(=O)c1ccc2nc(C(F)(F)F)cc(N3CCN(Cc4ccccc4)CC3)c2c1 -1.13%
CCOC(=O)c1cnc2c(S(=O)(=O)C(C)C)csc2c1Sc1cccc(Cl)c1 3.84%
CCOC(=O)/C(=N/Nc1ccccc1)C(C)=N 1.95%
COc1ccc(CCNCC(O)Cn2ccc3ccccc32)cc1OC (configuration not stated) -0.35%
CSc1ccc(C(F)(F)F)cc1NC(=S)Nc1ccccc1 0.0132%
COCCOc1ccc(NC(=S)N2CCOCC2)cc1 -0.885%
CC(=O)Nc1cccc(-n2nnc(SCC(=O)c3cc(-c4ccccc4)no3)n2)c1 -46.5%
N#CC(C#N)=C/C=C(/Sc1nc2cc(Cl)ccc2s1)c1ccc(Cl)cc1 3.07%
O=C(Nc1ccccc1)N1CCN(c2ncnc3sccc23)CC1 1.02%
O=C1CCN(Cc2ccccc2)C(=O)N1c1ccc2c(c1)CCO2 5.14%
O/N=C/c1sccc1Oc1ccccc1 5.19%
CCOc1cc(-c2cccs2)nc(N)n1 0.0895%
C/C(=N\NC(N)=S)c1csc(-c2ccccc2)n1 4.41%
Cc1nc(-c2nnc(SCC(=O)c3ccc(F)cc3)n2C)cs1 3.93%
CC1CN=C(N(Cc2cccnc2)C(=O)Nc2ccc(Cl)c(Cl)c2)S1 (configuration not stated) -62.8%
Cc1nc(C(F)(F)F)ccc1C(=O)NC1CCCc2ccccc21 (configuration not stated) 1.46%
COc1ccc(-c2ccc(/C=N/NC(=O)CCc3ccc(O)cc3)s2)cc1 -3.06%
NNC(=O)c1cc2ccccc2s1 7.18%
CCOC(=O)/C(C#N)=C/N/S(C)=N/N=C/c1ccc(N(C)C)cc1 (configuration not stated) 4.21%
O=C(O)c1cnc(NCc2ccccc2)s1 -5.43%
Cc1ccc(/C=c2\sc3nc4ccccc4n3c2=O)o1 7.34%
OC(COc1ccc(F)cc1)(c1ccccc1)c1ccccc1 2.52%
COc1ccc(COCC(O)CN2CCC(C(N)=O)CC2)cc1 (configuration not stated) 1.38%
O=C(NCc1ccc2c(c1)OCO2)c1cccc2c1OCCCO2 -4.73%
COC(=O)c1ccccc1NC(=O)c1ccc(Oc2cc(Cl)cc(Cl)c2)o1 -2.65%
CCOC(=O)N/N=C(\C)c1cccc(NC(C)=O)c1 -0.548%
